# Measured values published in PubChem BioAssay AID1851 (National Center for Advancing Translational Sciences (NCATS), 2009).
# The whole screen tested about 16,000 compounds, of which about 4,000 (25%) were called active. Roughly 26% stayed inconclusive and do not appear here. The call rests on the fitted dose curve; in most records, active means well fitted curve in the direction sought with a large enough effect; inconclusive means small, poorly fitted or top-dose-only effect, or effect the other way; inactive means no such curve, though single readings can be large or run the other way. Only a sample is shown.
# Target: Cytochrome P450 2C9 (Homo sapiens) (UniProt P11712)
# Sequence (P11712 whole entry, looked up): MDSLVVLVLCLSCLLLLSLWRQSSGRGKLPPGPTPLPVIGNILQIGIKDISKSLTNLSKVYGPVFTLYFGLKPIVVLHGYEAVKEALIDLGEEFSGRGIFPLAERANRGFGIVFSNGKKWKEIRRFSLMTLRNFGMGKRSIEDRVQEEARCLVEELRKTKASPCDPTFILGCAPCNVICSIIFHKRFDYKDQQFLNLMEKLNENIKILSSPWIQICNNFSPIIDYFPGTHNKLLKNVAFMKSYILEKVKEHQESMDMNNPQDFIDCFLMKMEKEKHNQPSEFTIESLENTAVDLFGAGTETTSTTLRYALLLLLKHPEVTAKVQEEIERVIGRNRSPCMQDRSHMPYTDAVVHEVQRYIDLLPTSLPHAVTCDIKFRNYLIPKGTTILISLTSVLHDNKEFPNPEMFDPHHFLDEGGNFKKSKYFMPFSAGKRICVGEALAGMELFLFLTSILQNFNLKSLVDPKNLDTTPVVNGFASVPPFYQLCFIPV
# Experiment: Cytochrome panel assay with activity outcomes
# Conditions: recombinant CYP, pro-luciferin dealkylation, luminescence, p450-cyp2c9; series mostly up to 57.1 µM
# On the % scale 0 is the no-effect control and ±100 the full control effect.
Compound,"activity, negative = inhibition",AC50
CS(=O)(=O)N1CCC2(CC1)CN(Cc1ccncc1)C2,,39.8 µM (active)
O=C(O)C[C@H]1NCc2cc3ccccc3nc21,-0.422% [at 11.4 µM] (inactive),
C[C@@]12CC[C@@H]3c4ccc(O)cc4C[C@H](CCCCCCCCCS(=O)CCCC(F)(F)C(F)(F)F)[C@H]3[C@@H]1CC[C@@H]2O (some centres undefined),inactive,
N[C@@H](CSC1c2ccccc2-c2ccccc21)C(=O)O,-21.1% [at 11.4 µM] (inactive),
O[C@H](CN1CC1)[C@@H](O)CN1CC1,4% [at 11.4 µM] (inactive),
O=C(Cn1ncc2ccsc2c1=O)N1CCC2(CC1)OCCO2,inactive,
CC(C)CN1CC2(CCN(C(=O)c3ccncc3)CC2)C1,inactive,
CCC1=C(C[C@H]2NCCc3ccccc32)C[C@@H]2c3cc(OC)c(OC)cc3CCN2C1,-10.7% [at 11.4 µM] (inactive),
O=C(O)[C@H]1C[C@@H]1[C@H](NP(=O)(c1ccccc1)c1ccccc1)c1ccccc1,inactive,
CCCCN1C(=O)C(C2c3ccccc3C(=O)N2Cc2ccccc2)C(=O)NC1=S (centres undefined),,2 µM (active)
CCCN(CCC)C(=O)Cc1c(-c2ccc(Cl)cc2)nc2c(Cl)cc(Cl)cn12,inactive,
CC(C)(C)C(=O)CP(=O)(O)O,9.42% [at 11.4 µM] (inactive),
CCOc1ccc2c(c1)C(C)=CC(C)(C)N2,,2 µM (active)
O=c1cc(-c2ccc(O)cc2)oc2c([C@H]3O[C@@H](CO)[C@@H](O)[C@@H](O)[C@@H]3O)c(O)cc(O)c12,inactive,
COc1ccc2[nH]cc(C3=CCNCC3)c2c1,inactive,
N[C@@]1(C(=O)O)CC[C@H](C(=O)O)C1,inactive,
CC(=O)O[C@@H]1CN2CCC1CC2,inactive,
COC(=O)C[C@](O)(CCCC(C)(C)O)C(=O)O[C@@H]1C(OC)=C[C@]23CCCN2CCc2cc4c(cc2[C@H]13)OCO4,inactive,
NC[C@@H](CC(=O)O)c1ccc(Cl)cc1,inactive,
CCC1(C)CC(=O)NC(=O)C1,inactive,
COC(=O)[C@@]1(Cc2ccc(F)cc2)[C@H]2c3cc(C(=O)N(C)C)[nH]c3C[C@H]2CN1C(=O)c1ccccc1,,10 µM (active)
CC(C)(C)c1cc(C=C(C#N)C#N)cc(C(C)(C)C)c1O,,0.0316 µM (active)
CC[C@@]1(c2ccc(N)cc2)CCC(=O)NC1=O,inactive,
NC(N)=NC(=O)c1nc(Cl)c(N)nc1N,inactive,
N#CCCCC[N+]12CN3CN(CN(C3)C1)C2,6.4% [at 11.4 µM] (inactive),

Compound,"activity, negative = inhibition",AC50
CCOC(=O)c1cncn1[C@H](C)c1ccccc1,inactive,
CC(=O)C1=C(O)[C@@H]2[C@@H]3c4c[nH]c5cccc(c45)C[C@@H]3C(C)(C)N2C1=O,,31.6 µM (active)
C[C@@H](N)Cn1ccc2cc(F)c(Cl)cc21,,3.98 µM (active)
Oc1ccc(CCNCc2cc3c(cc2Br)OCO3)cc1,-10.6% [at 11.4 µM] (inactive),
O=C(O)c1cc(N=Nc2ccc([As](=O)(O)O)cc2)ccc1O,11.3% [at 11.4 µM] (inactive),
COc1ccc(OC)c([C@H](O)[C@H](C)N)c1,inactive,
C=CCn1c(O)c(C(CC)=NC2CC2)c(=O)[nH]c1=O,inactive,
CC(=O)c1ccc2c(c1)N(CCCN(C)C)c1ccccc1S2,inactive,
CCOC(=O)c1[nH]c(C)c(C(=O)N2CCC3(CC2)OCCO3)c1C,,20 µM (active)
Oc1ccc2c3c1O[C@H]1c4[nH]c5ccccc5c4C[C@]4(O)[C@H](C2)N(CC2CC2)CC[C@@]314,,25.1 µM (active)
CCN1CCN(Cc2cc(OC)c(OC)cc2[N+](=O)[O-])CC1,inactive,
O=C(O)CNC(=O)[C@@H](CS)Cc1ccccc1,inactive,
CCN(CC)C1=NC(=[N+](CC)CC)c2ccccc21,inactive,
CCCCN(CCCC)CCC(O)c1cc2c(Cl)cc(Cl)cc2c2cc(C(F)(F)F)ccc12 (centres undefined),inactive,
COC1=C(C)C(=O)c2c(c(COC(N)=O)c3n2C[C@@H]2[C@@H]3N2C)C1=O (some centres undefined),-23.6% [at 11.4 µM] (inactive),
C#CCN[C@@H](C)Cc1ccccc1,inactive,
NC(=O)c1cc(N2CC2)c([N+](=O)[O-])cc1[N+](=O)[O-],inactive,
CN1Cc2c(ccc3c2OCO3)[C@@H]2[C@@H](O)Cc3cc4c(cc3[C@@H]21)OCO4,5.43% [at 25.6 µM] (inactive),
Cc1ccc(S(=O)(=O)NCC2CCC(C(=O)N3CCC4(CC3)OCCO4)CC2)cc1 (centres undefined),inactive,
COc1cc(C[C@H](C)N)c(OC)cc1I,inactive,
CCCCC1(CCCC)C(=O)NC(=Nc2cccc(C)c2)NC1=O,,5.01 µM (active)
COC(=O)Nc1nc2ccc(C(=O)c3cccs3)cc2[nH]1,inactive,
COc1ccc2c3c1O[C@@H]1C(=O)CC[C@@]4(O)[C@@H](C2)N(CC2CC2)CC[C@]314,inactive,
O=C1OC(=O)[C@@H]2[C@@H]1[C@@H]1CC[C@H]2O1,inactive,
